Laboratory results: the supplement of paper PMC10849652
About 8,800 targets were measured; listed, in parts, are those with a hit and a random draw of the rest. About 0.5% of all pairs of compound and target were hits.

Experiments:
Assay in all cases: log2 fold change, soluble protein after heating vs DMSO (PISA); higher = thermal stabilisation; K562 lysate, 10 uM; active = over 0.2 and 3.5 SD of the protein, either way, in both replicates (recomputed)
alvocidib = compound: CN1CC[C@H](c2c(O)cc(O)c3c(=O)cc(-c4ccccc4Cl)oc23)[C@H](O)C1 [alvocidib]
Summary of the method: (§1)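 Pellets of K562 cells were dounce-homogenised in PBS pH 7.4 with 1 mM MgCl2, and the crude extract was held at 1 mg/mL protein for a 30 min treatment with 10 μM compound. Aliquots were heated for 3 min over 48°C-58°C and pooled before NP-40 was added to 0.5% at 4°C. The supernatant from 21,000xg for 90 min was quantified by TMTpro 16plex LC-MS/MS with channel sums equalised. Values are reported from duplicates as log-two fold change in thermal stability relative to solvent controls.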

Tubastatin A = compound: CN1CCc2c(c3ccccc3n2Cc2ccc(C(=O)NO)cc2)C1 [Tubastatin A]
Summary of the method: as §1

[1] = compound: CNC(=O)C1=CC=CC=C1NC2=NC(=NC=C2Cl)NC3=C(C=C(C=C3)N4CCOCC4)OC
Summary of the method: as §1

defactinib = compound: CNC(=O)c1ccc(Nc2ncc(C(F)(F)F)c(NCc3nccnc3N(C)S(C)(=O)=O)n2)cc1 [defactinib]
Summary of the method: as §1

[2] = compound: CNc1nc(-c2ccc3c(N)n[nH]c3c2)cc(N2C[C@@H](C(=O)NC3CCCCC3)CC[C@H]2C)n1
Summary of the method: as §1

encorafenib = compound: COC(=O)N[C@@H](C)CNc1nccc(-c2cn(C(C)C)nc2-c2cc(Cl)cc(NS(C)(=O)=O)c2F)n1 [encorafenib]
Summary of the method: as §1

[3] = compound: COC(=O)[C@H](CCSC)NC(=O)C1=C(C=C(C=C1)NC[C@H](CS)N)C2=CC=CC=C2
Summary of the method: as §1

alisertib = compound: COc1cc(Nc2ncc3c(n2)-c2ccc(Cl)cc2C(c2c(F)cccc2OC)=NC3)ccc1C(=O)O [alisertib]
Summary of the method: as §1

[4] = compound: COc1cc2nc(-c3cc(F)ccc3O)nc(N[C@@H]3CNC[C@H]3C(C)(C)O)c2cc1OC
Summary of the method: as §1

gefitinib = compound: COc1cc2ncnc(Nc3ccc(F)c(Cl)c3)c2cc1OCCCN1CCOCC1 [gefitinib]
Summary of the method: as §1

lapatinib = compound: CS(=O)(=O)CCNCc1ccc(-c2ccc3ncnc(Nc4ccc(OCc5cccc(F)c5)c(Cl)c4)c3c2)o1 [lapatinib]
Summary of the method: as §1

pictilisib = compound: CS(=O)(=O)N1CCN(Cc2cc3nc(-c4cccc5[nH]ncc45)nc(N4CCOCC4)c3s2)CC1 [pictilisib]
Summary of the method: as §1

crizotinib = compound: C[C@@H](Oc1cc(-c2cnn(C3CCNCC3)c2)cnc1N)c1c(Cl)ccc(F)c1Cl [crizotinib]
Summary of the method: as §1

[5] = compound: C[C@H](C1=CC=C(C=C1)C(=O)NC2=C3C=CNC3=NC=C2)N
Summary of the method: as §1

duvelisib = compound: C[C@H](Nc1ncnc2nc[nH]c12)c1cc2cccc(Cl)c2c(=O)n1-c1ccccc1 [duvelisib]
Summary of the method: as §1

gandotinib = compound: Cc1cc(Nc2cc(CN3CCOCC3)c3nc(C)c(Cc4ccc(Cl)cc4F)n3n2)n[nH]1 [gandotinib]
Summary of the method: as §1

tozasertib = compound: Cc1cc(Nc2cc(N3CCN(C)CC3)nc(Sc3ccc(NC(=O)C4CC4)cc3)n2)n[nH]1 [tozasertib]
Summary of the method: as §1

doramapimod = compound: Cc1ccc(-n2nc(C(C)(C)C)cc2NC(=O)Nc2ccc(OCCN3CCOCC3)c3ccccc23)cc1 [doramapimod]
Summary of the method: as §1

bafetinib = compound: Cc1ccc(NC(=O)c2ccc(CN3CC[C@H](N(C)C)C3)c(C(F)(F)F)c2)cc1Nc1nccc(-c2cncnc2)n1 [bafetinib]
Summary of the method: as §1

[6] = compound: Cc1cccc(CC(=O)N2CCc3c2ccc(-c2cn(C)c4ncnc(N)c24)c3F)n1
Summary of the method: as §1

Measured: log2 fold change

PKN1 isoform 2 (UniProt Q16512)
inactive: alvocidib -0.036 | Tubastatin A -0.056 | [1] -0.001 | defactinib -0.079 | [2] -0.003 | encorafenib 0.075 | [3] 0.116 | alisertib -0.009 | [4] -0.1 | gefitinib -0.005 | lapatinib 0.038 | pictilisib -0.005 | crizotinib -0.032 | [5] 0.095 | duvelisib -0.014 | gandotinib -0.233 | tozasertib -0.005 | doramapimod 0.108 | bafetinib -0.069 | [6] 0.04

PTS (UniProt Q03393)
UniProt Q03393, sequence (Q03393 whole entry, looked up): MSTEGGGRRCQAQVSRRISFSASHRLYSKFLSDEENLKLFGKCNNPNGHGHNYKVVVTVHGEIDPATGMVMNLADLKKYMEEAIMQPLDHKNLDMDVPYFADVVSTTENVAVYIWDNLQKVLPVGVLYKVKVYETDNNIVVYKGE
inactive: alvocidib -0.055 | Tubastatin A -0.007 | [1] 0.043 | defactinib -0.059 | [2] 0.015 | encorafenib 0.1 | [3] -0.022 | alisertib -0.009 | [4] 0.016 | gefitinib 0.121 | lapatinib -0.018 | pictilisib 0.008 | crizotinib 0.051 | [5] -0.024 | duvelisib 0.051 | gandotinib -0.039 | tozasertib 0.031 | doramapimod -0.069 | bafetinib 0 | [6] 0.05

PI4KA (UniProt P42356)
inactive: alvocidib -0.006 | Tubastatin A -0.165 | [1] 0.035 | defactinib 0.006 | [2] -0.029 | encorafenib 0.026 | [3] -0.005 | alisertib 0.028 | [4] 0.019 | gefitinib 0 | lapatinib -0.03 | pictilisib 0.097 | crizotinib -0.005 | [5] -0.043 | duvelisib 0.189 | gandotinib -0.033 | tozasertib 0.013 | doramapimod -0.002 | bafetinib -0.075 | [6] 0.073

PICALM (UniProt H0YEH1)
inactive: alvocidib -0.206 | Tubastatin A 0.126 | [1] 0.098 | defactinib 0.006 | [2] 0 | encorafenib -0.038 | [3] 0.098 | alisertib 0.049 | [4] -0.042 | gefitinib -0.036 | lapatinib 0.046 | pictilisib 0.016 | crizotinib -0.086 | duvelisib -0.075 | gandotinib 0.238 | tozasertib 0.152 | doramapimod 0.274 | bafetinib 0.018
active: [5] -0.47 | [6] 0.335

POLB (UniProt P06746)
inactive: alvocidib 0.023 | Tubastatin A -0.199 | [1] -0.062 | defactinib 0.028 | [2] -0.033 | encorafenib 0.045 | [3] 0.086 | alisertib 0.015 | [4] 0 | gefitinib 0.038 | lapatinib 0.017 | pictilisib 0.075 | crizotinib -0.003 | [5] 0.011 | duvelisib 0.018 | gandotinib -0.041 | tozasertib -0.015 | doramapimod -0.003 | bafetinib -0.024 | [6] -0.009

PIK3R1 (UniProt P27986)
UniProt P27986, sequence (P27986 whole entry, looked up): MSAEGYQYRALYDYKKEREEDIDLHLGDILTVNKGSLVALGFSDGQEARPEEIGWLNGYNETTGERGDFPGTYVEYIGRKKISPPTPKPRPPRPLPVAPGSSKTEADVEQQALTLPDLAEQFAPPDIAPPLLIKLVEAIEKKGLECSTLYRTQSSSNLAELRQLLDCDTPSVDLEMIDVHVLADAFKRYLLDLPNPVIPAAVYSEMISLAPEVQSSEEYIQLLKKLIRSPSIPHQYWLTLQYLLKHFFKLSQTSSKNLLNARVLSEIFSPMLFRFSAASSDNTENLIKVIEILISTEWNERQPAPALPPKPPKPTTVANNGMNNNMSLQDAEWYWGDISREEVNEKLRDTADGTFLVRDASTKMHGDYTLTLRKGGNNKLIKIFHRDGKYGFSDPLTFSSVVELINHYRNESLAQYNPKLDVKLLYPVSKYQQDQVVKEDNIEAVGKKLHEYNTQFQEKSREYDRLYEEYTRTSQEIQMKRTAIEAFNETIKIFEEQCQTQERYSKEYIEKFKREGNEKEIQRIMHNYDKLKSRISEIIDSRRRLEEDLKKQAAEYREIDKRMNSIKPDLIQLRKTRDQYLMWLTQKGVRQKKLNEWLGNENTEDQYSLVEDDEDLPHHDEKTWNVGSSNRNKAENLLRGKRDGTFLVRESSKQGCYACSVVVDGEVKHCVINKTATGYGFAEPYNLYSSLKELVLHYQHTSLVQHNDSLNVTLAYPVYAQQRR
active: duvelisib 0.534
inactive: alvocidib 0.032 | Tubastatin A -0.037 | [1] 0.075 | defactinib -0.066 | [2] -0.039 | encorafenib -0.025 | [3] -0.111 | alisertib 0.078 | [4] 0.023 | gefitinib -0.045 | lapatinib 0.002 | pictilisib 0.374 | crizotinib -0.015 | [5] 0.033 | gandotinib 0.171 | tozasertib 0.039 | doramapimod -0.02 | bafetinib 0.007 | [6] -0.011

PUS3 (UniProt Q9BZE2)
UniProt Q9BZE2, sequence (Q9BZE2 whole entry, looked up): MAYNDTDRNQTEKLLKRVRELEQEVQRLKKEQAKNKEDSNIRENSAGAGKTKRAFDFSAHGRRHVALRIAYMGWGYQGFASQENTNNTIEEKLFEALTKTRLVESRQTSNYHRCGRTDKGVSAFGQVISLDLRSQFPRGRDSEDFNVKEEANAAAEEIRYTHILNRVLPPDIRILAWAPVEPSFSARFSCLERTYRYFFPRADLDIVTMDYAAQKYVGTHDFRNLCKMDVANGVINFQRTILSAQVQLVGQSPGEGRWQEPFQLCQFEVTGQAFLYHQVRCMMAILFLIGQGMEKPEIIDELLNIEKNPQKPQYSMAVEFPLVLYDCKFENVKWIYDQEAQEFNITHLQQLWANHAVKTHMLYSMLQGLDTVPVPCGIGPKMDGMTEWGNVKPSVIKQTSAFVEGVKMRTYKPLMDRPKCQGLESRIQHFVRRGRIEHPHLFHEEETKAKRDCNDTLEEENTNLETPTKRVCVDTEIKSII
inactive: alvocidib 0.094 | Tubastatin A -0.181 | [1] 0.035 | defactinib -0.089 | [2] -0.117 | encorafenib 0.06 | [3] 0.04 | alisertib 0.01 | [4] -0.021 | gefitinib 0.041 | lapatinib 0.008 | pictilisib -0.085 | crizotinib 0.013 | [5] 0.148 | duvelisib -0.03 | gandotinib -0.234 | tozasertib 0.019 | doramapimod -0.087 | bafetinib -0.005 | [6] -0.185

PUM1 isoform 3 (UniProt Q14671)
UniProt Q14671, sequence (Q14671 whole entry, looked up): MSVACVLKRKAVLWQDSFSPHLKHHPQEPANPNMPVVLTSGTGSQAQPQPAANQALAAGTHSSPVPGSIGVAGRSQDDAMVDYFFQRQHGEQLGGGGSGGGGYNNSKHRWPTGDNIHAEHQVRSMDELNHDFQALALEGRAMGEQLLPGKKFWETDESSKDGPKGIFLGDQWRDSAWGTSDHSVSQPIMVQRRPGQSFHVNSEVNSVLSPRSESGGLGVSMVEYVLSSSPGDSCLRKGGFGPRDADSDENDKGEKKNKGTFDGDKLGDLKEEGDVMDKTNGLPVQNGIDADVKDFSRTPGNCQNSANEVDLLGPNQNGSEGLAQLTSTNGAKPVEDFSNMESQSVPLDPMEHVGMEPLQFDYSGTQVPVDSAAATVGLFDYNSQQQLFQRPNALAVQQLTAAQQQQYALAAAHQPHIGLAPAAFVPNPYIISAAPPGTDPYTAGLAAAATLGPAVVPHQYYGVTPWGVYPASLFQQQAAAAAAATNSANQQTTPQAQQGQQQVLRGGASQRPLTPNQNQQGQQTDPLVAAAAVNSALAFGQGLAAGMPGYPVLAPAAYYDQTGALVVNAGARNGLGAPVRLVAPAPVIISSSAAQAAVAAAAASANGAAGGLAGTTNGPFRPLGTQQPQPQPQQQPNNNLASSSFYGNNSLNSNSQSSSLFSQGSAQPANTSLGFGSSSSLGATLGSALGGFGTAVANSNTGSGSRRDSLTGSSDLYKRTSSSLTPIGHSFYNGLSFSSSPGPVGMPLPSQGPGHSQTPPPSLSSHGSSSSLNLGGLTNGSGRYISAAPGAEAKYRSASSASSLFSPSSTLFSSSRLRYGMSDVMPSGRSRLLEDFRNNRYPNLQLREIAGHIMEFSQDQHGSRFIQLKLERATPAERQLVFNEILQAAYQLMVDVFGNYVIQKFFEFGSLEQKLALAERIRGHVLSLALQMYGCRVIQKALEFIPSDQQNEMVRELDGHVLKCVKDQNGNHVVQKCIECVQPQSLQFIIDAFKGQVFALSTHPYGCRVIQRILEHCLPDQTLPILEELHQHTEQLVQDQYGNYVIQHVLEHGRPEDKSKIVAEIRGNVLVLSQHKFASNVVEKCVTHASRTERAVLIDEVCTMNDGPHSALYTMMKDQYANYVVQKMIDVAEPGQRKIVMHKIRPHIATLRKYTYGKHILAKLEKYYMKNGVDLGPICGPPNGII
inactive: alvocidib 0.02 | Tubastatin A -0.033 | [1] -0.017 | defactinib 0.017 | [2] -0.023 | encorafenib 0.008 | [3] 0 | alisertib 0.031 | [4] 0.017 | gefitinib -0.014 | lapatinib 0.004 | pictilisib -0.036 | crizotinib 0.067 | [5] 0.021 | duvelisib -0.003 | gandotinib -0.151 | tozasertib 0.01 | bafetinib -0.067 | [6] -0.026
active: doramapimod -0.315

PDCD6IP (UniProt Q8WUM4)
inactive: alvocidib 0.05 | Tubastatin A 0 | [1] -0.002 | defactinib -0.021 | [2] -0.042 | encorafenib -0.1 | [3] 0.143 | alisertib -0.039 | [4] 0.013 | gefitinib -0.001 | lapatinib -0.006 | pictilisib -0.032 | crizotinib -0.103 | [5] -0.106 | duvelisib 0.004 | gandotinib -0.012 | tozasertib 0.033 | doramapimod 0.034 | bafetinib -0.053 | [6] 0.012

PHGDH (UniProt O43175)
UniProt O43175, sequence (O43175 whole entry, looked up): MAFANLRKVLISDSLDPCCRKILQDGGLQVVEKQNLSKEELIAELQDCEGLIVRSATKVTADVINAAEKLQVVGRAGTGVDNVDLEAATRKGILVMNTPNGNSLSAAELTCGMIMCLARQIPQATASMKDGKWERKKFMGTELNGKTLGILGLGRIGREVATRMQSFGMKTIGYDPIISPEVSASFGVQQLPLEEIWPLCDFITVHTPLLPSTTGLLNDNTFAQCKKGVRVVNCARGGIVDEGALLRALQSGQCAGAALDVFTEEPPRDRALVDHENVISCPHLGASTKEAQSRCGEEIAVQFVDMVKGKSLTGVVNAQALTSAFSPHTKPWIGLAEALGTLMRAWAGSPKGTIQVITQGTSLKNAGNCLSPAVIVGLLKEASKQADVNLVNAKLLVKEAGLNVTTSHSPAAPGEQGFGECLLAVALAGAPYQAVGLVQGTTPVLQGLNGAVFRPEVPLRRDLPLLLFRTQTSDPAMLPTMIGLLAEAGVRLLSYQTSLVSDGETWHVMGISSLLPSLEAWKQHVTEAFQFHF
inactive: alvocidib 0.028 | [1] -0.081 | defactinib 0.022 | [2] 0.018 | encorafenib 0.006 | alisertib 0.004 | [4] 0.006 | gefitinib -0.016 | lapatinib -0.053 | pictilisib 0.005 | crizotinib 0 | [5] 0.076 | duvelisib 0 | gandotinib -0.071 | tozasertib 0.019 | doramapimod -0.039 | bafetinib 0.032 | [6] -0.055
active: Tubastatin A -0.415 | [3] -0.439

PDXK (UniProt O00764)
UniProt O00764, sequence (O00764 whole entry, looked up): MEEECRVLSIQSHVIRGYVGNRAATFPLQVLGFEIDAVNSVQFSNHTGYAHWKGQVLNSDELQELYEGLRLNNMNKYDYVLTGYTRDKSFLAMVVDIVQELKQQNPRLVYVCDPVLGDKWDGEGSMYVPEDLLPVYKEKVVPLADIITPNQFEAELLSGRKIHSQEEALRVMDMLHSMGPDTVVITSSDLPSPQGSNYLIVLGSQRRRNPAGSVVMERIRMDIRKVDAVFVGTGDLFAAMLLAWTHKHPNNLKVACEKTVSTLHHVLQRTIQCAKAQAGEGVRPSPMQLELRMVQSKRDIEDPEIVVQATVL
inactive: alvocidib -0.031 | Tubastatin A -0.005 | [1] 0.027 | defactinib 0.047 | [2] 0.06 | encorafenib -0.032 | [3] -0.012 | alisertib -0.038 | [4] 0.016 | gefitinib -0.022 | lapatinib -0.026 | pictilisib 0.014 | crizotinib 0.004 | [5] -0.134 | duvelisib 0.041 | gandotinib 0.109 | tozasertib -0.014 | doramapimod -0.072 | bafetinib 0.046 | [6] 0.083

PCBP2 isoform 3 (UniProt Q15366)
inactive: alvocidib 0.038 | Tubastatin A -0.074 | [1] 0.017 | defactinib 0.006 | [2] -0.075 | encorafenib 0.049 | [3] -0.048 | alisertib -0.001 | [4] -0.006 | gefitinib -0.009 | lapatinib -0.013 | pictilisib -0.008 | crizotinib 0.079 | [5] -0.005 | duvelisib -0.015 | gandotinib -0.023 | tozasertib 0.014 | doramapimod 0.012 | bafetinib 0.002 | [6] -0.042

PRAME (UniProt P78395)
UniProt P78395, sequence (P78395 whole entry, looked up): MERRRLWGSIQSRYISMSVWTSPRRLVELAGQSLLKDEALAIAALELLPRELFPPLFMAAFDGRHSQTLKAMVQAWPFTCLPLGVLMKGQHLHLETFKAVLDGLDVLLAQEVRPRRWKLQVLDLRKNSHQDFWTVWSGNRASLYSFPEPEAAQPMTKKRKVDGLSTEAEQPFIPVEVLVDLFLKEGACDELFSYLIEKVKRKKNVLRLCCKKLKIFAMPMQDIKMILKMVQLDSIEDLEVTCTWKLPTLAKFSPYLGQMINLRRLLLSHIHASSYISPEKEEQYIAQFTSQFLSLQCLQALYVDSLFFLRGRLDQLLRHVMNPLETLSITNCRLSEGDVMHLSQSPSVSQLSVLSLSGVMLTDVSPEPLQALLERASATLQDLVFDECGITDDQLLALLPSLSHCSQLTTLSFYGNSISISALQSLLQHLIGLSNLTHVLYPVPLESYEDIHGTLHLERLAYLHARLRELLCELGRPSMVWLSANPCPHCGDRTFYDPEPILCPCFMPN
inactive: alvocidib 0.034 | Tubastatin A -0.111 | [1] 0.024 | defactinib 0.006 | [2] -0.006 | encorafenib -0.001 | [3] 0.13 | alisertib 0.014 | [4] 0.009 | gefitinib -0.007 | lapatinib -0.012 | pictilisib -0.008 | crizotinib -0.08 | [5] -0.015 | duvelisib 0.005 | gandotinib -0.037 | tozasertib -0.013 | doramapimod 0.007 | bafetinib -0.062 | [6] 0.056

PIP4K2C (UniProt Q8TBX8)
UniProt Q8TBX8, sequence (Q8TBX8 whole entry, looked up): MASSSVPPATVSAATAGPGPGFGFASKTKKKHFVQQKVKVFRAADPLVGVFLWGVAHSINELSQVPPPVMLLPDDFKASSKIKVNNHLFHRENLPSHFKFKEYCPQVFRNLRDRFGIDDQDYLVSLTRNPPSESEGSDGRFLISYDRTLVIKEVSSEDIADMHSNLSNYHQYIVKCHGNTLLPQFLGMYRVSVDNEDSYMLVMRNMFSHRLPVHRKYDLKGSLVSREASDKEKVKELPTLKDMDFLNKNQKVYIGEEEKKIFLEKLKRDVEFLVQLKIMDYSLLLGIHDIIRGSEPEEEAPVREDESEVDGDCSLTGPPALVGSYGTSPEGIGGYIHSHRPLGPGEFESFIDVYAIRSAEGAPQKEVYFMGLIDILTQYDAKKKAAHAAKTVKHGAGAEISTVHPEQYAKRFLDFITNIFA
inactive: Tubastatin A 0.022 | [1] 0.125 | defactinib 0.092 | [2] -0.07 | encorafenib 0.139 | [3] -0.085 | alisertib 0.013 | [4] 0.104 | gefitinib 0.083 | lapatinib -0.043 | pictilisib 0.063 | crizotinib -0.036 | [5] -0.128 | duvelisib 0.033 | gandotinib 0.109 | tozasertib -0.06 | doramapimod 0.006 | [6] -0.032
active: alvocidib 0.47 | bafetinib 0.664

PLA2G4B isoform 6 (UniProt P0C869)
inactive: alvocidib -0.035 | Tubastatin A 0.054 | [1] -0.032 | defactinib 0.024 | [2] 0.051 | encorafenib 0.09 | [3] 0.177 | alisertib -0.009 | [4] 0.073 | gefitinib 0.115 | lapatinib -0.001 | pictilisib -0.032 | crizotinib -0.49 | [5] -0.015 | duvelisib -0.038 | gandotinib 0.069 | tozasertib -0.009 | doramapimod 0 | bafetinib -0.133 | [6] 0.086

PRMT8 (UniProt Q9NR22)
UniProt Q9NR22, sequence (Q9NR22 whole entry, looked up): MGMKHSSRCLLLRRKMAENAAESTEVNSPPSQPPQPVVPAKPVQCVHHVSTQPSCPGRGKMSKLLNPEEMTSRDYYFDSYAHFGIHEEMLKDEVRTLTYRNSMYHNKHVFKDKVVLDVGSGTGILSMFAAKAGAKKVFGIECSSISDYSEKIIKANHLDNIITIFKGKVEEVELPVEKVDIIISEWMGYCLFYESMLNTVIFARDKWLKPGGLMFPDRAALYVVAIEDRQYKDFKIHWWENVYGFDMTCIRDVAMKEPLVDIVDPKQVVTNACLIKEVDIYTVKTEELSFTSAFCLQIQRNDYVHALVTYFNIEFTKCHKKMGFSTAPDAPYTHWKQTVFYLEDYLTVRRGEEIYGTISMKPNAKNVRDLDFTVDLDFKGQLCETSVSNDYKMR
active: [5] -0.256
inactive: alvocidib -0.11 | Tubastatin A -0.019 | [1] 0.001 | defactinib -0.103 | [2] -0.005 | encorafenib -0.002 | [3] 0.004 | alisertib -0.01 | [4] 0.016 | gefitinib 0.034 | lapatinib -0.011 | pictilisib 0.004 | crizotinib -0.037 | duvelisib 0.012 | gandotinib 0.071 | tozasertib 0.008 | doramapimod -0.001 | bafetinib -0.112 | [6] 0.168
